# Experiments:
# Conditions in all cases: concentration: 1 μM,replicates: in singlicate; n = 1
# [1] = system: T1, ASK2
# T1 construct: gene MAP3K6
# [2] = system: AURKA
# [3] = system: AURKB
# [4] = system: AURKC
# [5] = system: AXL
# [6] = system: T2, BIKE
# T2 construct: gene BMP2K
# [7] = system: BLK
# [8] = system: BMPR1A
# [9] = system: BMPR1B
# [10] = system: BMPR2
# [11] = system: BMX
# [12] = system: BRAF
# [13] = system: T3, BRK
# T3 construct: gene PTK6
# [14] = system: BRSK1
# [15] = system: BRSK2
# [16] = system: BTK
# [17] = system: BUB1
# [18] = system: CAMK1B
# [19] = system: CAMK1D
# [20] = system: CAMK1G
# 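Also: KINOMEscan kinase panel screen.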
SMILES,%Inh [1],%Inh [2],%Inh [3],%Inh [4],%Inh [5],%Inh [6],%Inh [7],%Inh [8],%Inh [9],%Inh [10],%Inh [11],%Inh [12],%Inh [13],%Inh [14],%Inh [15],%Inh [16],%Inh [17],%Inh [18],%Inh [19],%Inh [20]
C[C@@H](Oc1cc(-n2cnc3cc(-c4ccncc4)ccc32)sc1C(N)=O)c1ccccc1Cl [GSK479719],8%,0%,48%,100%,89%,98.6%,0%,0%,0%,0%,18%,1%,15%,58%,79%,0%,23%,18%,6%,0%
CN(c1cccc(CNc2nc(Nc3ccc4c(c3)CC(=O)N4)ncc2C(F)(F)F)c1)S(C)(=O)=O,0%,93.8%,99.4%,88%,64%,95%,0%,0%,0%,39%,18%,0%,0%,0%,0%,0%,2%,9%,14%,15%
O=C(Nc1ccccc1)c1cccc(Oc2ccc3nccn3n2)c1,3%,0%,4%,28%,0%,5%,9%,0%,14%,22%,17%,3%,0%,7%,0%,0%,0%,0%,0%,0%
CC(=O)Nc1ccc(-c2cc3ncnc(SCC(=O)O)c3s2)cc1,0%,4%,97.1%,32%,36%,19%,0%,8%,0%,7%,0%,4%,0%,28%,3%,0%,47%,0%,0%,19%
Cn1ccc2ncnc(Oc3ccc(NC(=O)Nc4cccc(C(F)(F)F)c4)c(F)c3)c21,0%,5%,88%,65%,87%,18%,22%,0%,0%,0%,1%,62%,0%,0%,2%,30%,0%,0%,12%,11%
Cn1ccc2ncnc(Oc3ccc(NC(=O)Nc4cnn(C(C)(C)C)c4)c(Cl)c3)c21,9%,23%,44%,52%,76%,19%,32%,17%,6%,9%,0%,77%,0%,0%,12%,0%,0%,9%,0%,0%
CS(=O)(=O)c1cccc(CNc2nc(Nc3ccc4c(c3)[C@@H]3C[C@@H]4CNC3=O)ncc2C(F)(F)F)c1,0%,99.4%,95.7%,73%,93.2%,96.2%,30%,0%,0%,0%,4%,0%,0%,0%,0%,0%,0%,19%,0%,0%
CC(C)S(=O)(=O)N1CCN(Cc2ccc3c(c2)nc(NC(=O)c2ccsc2)n3C[C@H](O)c2ccccc2)CC1 [GW635815],0%,8%,0%,37%,97.7%,57%,65%,15%,0%,50%,10%,0%,8%,0%,0%,0%,13%,0%,12%,19%
COc1cccc(C2=C(Nc3cccc(Cl)c3)C(=O)NC2=O)c1 [SB-341556],22%,0%,15%,3%,12%,34%,72%,0%,0%,0%,24%,0%,19%,11%,2%,0%,23%,29%,36%,0%
C[C@@H]1CCN(C(=O)N2CCCC2)C[C@@H]1N(C)c1ncnc2[nH]ccc12,0%,57%,31%,6%,7%,25%,0%,0%,13%,20%,1%,11%,0%,0%,5%,1%,25%,18%,8%,5%
O=C(NCC1CC1)c1ccc(-c2cc(C(=O)NC3CC3)ccc2F)cc1 [GW810445],0%,0%,4%,0%,10%,0%,30%,0%,0%,15%,0%,0%,0%,0%,0%,0%,22%,21%,0%,0%
COC(=O)c1cccc(NC(=O)NC2CCN(c3ccnc(NCc4ccc(F)cc4)n3)CC2)c1 [GSK1379860],4%,0%,0%,13%,9%,13%,24%,0%,0%,9%,11%,2%,10%,0%,0%,0%,21%,67%,0%,0%
Cc1ccc2c(-c3ccnc(Nc4ccc(C(F)(F)F)cc4)n3)cnn2n1 [GW819776],0%,11%,32%,4%,0%,12%,0%,13%,0%,32%,0%,0%,4%,0%,14%,0%,6%,0%,0%,0%
O=C(Nc1cccc(C(F)(F)F)c1)c1cccc(Oc2ccc3nccn3n2)c1,21%,5%,9%,6%,31%,15%,6%,0%,12%,21%,8%,76%,4%,31%,100%,0%,12%,0%,3%,0%
CSc1nccc(-c2c(-c3ccc(F)cc3)ncn2CCCN2CCOCC2)n1.Cl [SB-217146],0%,7%,35%,0%,0%,0%,0%,0%,4%,39%,0%,4%,0%,0%,0%,0%,14%,0%,12%,0%
CCN1CCN(CCCC(=O)Nc2n[nH]c3nc(-c4ccc(O)cc4)c(Br)cc23)CC1 [SB-731579],49%,0%,5%,0%,57%,9%,0%,0%,15%,12%,0%,81%,0%,50%,54%,0%,5%,65%,17%,0%
O=C(NOCC1CC1)c1cc(Br)c(F)c(F)c1Nc1ccc(I)cc1Cl,0%,0%,1%,0%,2%,0%,0%,0%,0%,0%,0%,0%,0%,0%,0%,0%,0%,0%,0%,0%
C[C@@H](Oc1cc(-n2cnc3ccc(-c4ccncc4)cc32)sc1C(N)=O)c1ccccc1Cl [GSK483724],0%,0%,19%,50%,32%,92.9%,31%,0%,0%,3%,27%,8%,25%,24%,20%,0%,41%,8%,21%,21%
COc1cc2nccc(Nc3ccc(Oc4ccccc4)cc3)c2cc1OC.Cl [GI261656],0%,22%,17%,0%,10%,6%,99.2%,0%,0%,7%,36%,0%,96.1%,0%,0%,93.3%,31%,23%,2%,0%
CCCC(=O)Nc1n[nH]c2ncccc12 [SB-601436],0%,0%,18%,0%,18%,9%,19%,0%,0%,17%,28%,7%,0%,0%,0%,0%,0%,0%,3%,0%
Cc1ccc(C(=O)Nc2ccc(Oc3ccc4nc(NC(=O)C5CC5)cn4c3)c(F)c2)c(=O)n1-c1ccccc1,0%,0%,82%,48%,84%,4%,99.3%,0%,0%,0%,73%,57%,88%,0%,0%,0%,0%,0%,0%,0%
